Vaccinia Venus: vaccinia inhibition (Venus reporter). Vaccinia virus Venus reporter expression, fluorescence. Potency, µM (titrated, usually from 36.5 µM), hits mostly inhibitors. 0.46% of 330,000 active; calls by dose curve; tested in A549 cells; also: nearly all actives have a fitted effect of over 30% in size
HCMV antiviral: human cytomegalovirus inhibition; HFF cells, HCMV-luciferase reporter, 72 h; active compounds read low; activity change, negative = inhibition, % at 57.5 µM; 4.5% of 410,000 active; in the data active = activity change below about -60%; inconclusive = no clear call, values can overlap the other calls; inactive = above about -39%
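Human foreskin fibroblasts infected with luciferase-reporter HCMV at MOI 1 PFU/cell, compounds at two doses. Luciferase measured 72 h post infection; normalized to buffer-only basal and Salinomycin (10uM) controls.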
Vaccinia mCherry: vaccinia inhibition (mCherry reporter); Vaccinia virus mCherry reporter infection, fluorescence; Potency, µM (titrated, usually from 36.5 µM), most hits filed as inhibitors; 0.63% of 310,000 active; AID 720579; calls by dose curve; tested in A549 cells; also: nearly all actives have a fitted effect of over 35% in size
HCV inh: inhibitors of hepatitis C virus infection | Huh7.5.1 HCVcc-Cre infection, luciferase reporter, 44 h | AID 651820 | Potency, µM (doses to about 41.8 µM), most hits filed as inhibitors | 3.4% of 340,000 active; active = well fitted inhibition curve with a large enough effect; inconclusive = small, poorly fitted or top-dose-only effect, or another doubt; inactive = no such curve, though single readings can be large or run the other way
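1,000 cells/well; 4 h culture; + compound; + HCVcc-Cre (~0.5 moi); 44 h; luciferase substrate, RT 15 min; read 15 sec.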
FMDV inh: blocks foot and mouth disease virus. FMDV antiviral cell-based qHTS. 1.2% of 410,000 active. Potency, µM (top dose mostly 57.9 µM), usual class: inhibitors; calls by dose curve; tested in HEK293T cells; also: read-out not given here; nearly all actives have a fitted effect of over 45% in size
Large screens that a line does not name were inactive; ! = a repeat was not active. A selection: hits, their analogues and other compounds. The true share with any hit is near 7.3%.

CC(C)NC(=O)C1(C)CCN1C(=O)Cc1ccc(-c2ccccc2)cc1 (configuration not stated)	none (no result: HCV inh)
CCCCNc1c2c(nc3c(-c4ccccc4)c(C)nn13)CCC2	none (no result: Vaccinia Venus, Vaccinia mCherry)
O=C(NC1CCCCCCC1)C1CCN(c2nc3ccccc3o2)CC1	HCMV antiviral -88, HCV inh inconclusive, FMDV inh 14µM (no result: Vaccinia Venus, Vaccinia mCherry)
CN1CCN(C(c2cccc(C(F)(F)F)c2)c2nnnn2C(C)(C)C)CC1 (configuration not stated)	none
COc1cccc(C2CC(OCCF)=CC(=O)O2)c1 (configuration not stated)	none (no result: HCV inh)
CCOC(=O)C1CCCN(c2nc3c(S(=O)(=O)c4ccc(Br)cc4)nnn3c3ccsc23)C1 (configuration not stated)	none (no result: HCV inh)
CCC[N+](C)(C)c1ccc(/C=C/c2ccnc3ccccc23)cc1	none (no result: HCMV antiviral, HCV inh, FMDV inh)
CCC(C(=O)Nc1c(C)cccc1C)n1c(-c2ccc(-c3ccccc3)cc2)nc2ccccc21 (configuration not stated)	none (no result: HCV inh)
CC1CCC(NC(=O)CCc2cn(Cc3ccccc3Cl)c3ccccc23)CC1 (configuration not stated)	none (no result: HCV inh)
COc1cc(C)c(NC(=O)c2cc(C3CC3)nc3c2cnn3C(C)C)cc1OC	HCV inh 5.01µM, FMDV inh inconclusive (no result: Vaccinia Venus, Vaccinia mCherry)
Cc1ccccc1Nc1nc(N)nc(CSc2nc3ccccc3c(=O)n2C)n1	HCV inh inconclusive, FMDV inh 16µM (no result: Vaccinia mCherry)
CC(C)CC1Nc2ncnc(N3CCOCC3)c2N(Cc2ccc(Cl)cc2)C1=O (configuration not stated)	HCMV antiviral -101.3!
Cc1ccc(S(=O)(=O)N2CCCc3nc(-c4ccc(F)cc4)ccc32)cc1	none (no result: Vaccinia Venus, Vaccinia mCherry, HCV inh, FMDV inh)
CCC1C/C(=C\c2cccnc2)C(=O)/C(=C/c2cccnc2)C1 (configuration not stated)	Vaccinia Venus inconclusive, HCMV antiviral -98, Vaccinia mCherry inconclusive, HCV inh inconclusive, FMDV inh 3.5µM
NC(=S)N/N=C/c1ccc(-c2cccc([N+](=O)[O-])c2)o1	Vaccinia Venus 5µM, Vaccinia mCherry 4.5µM, HCV inh inconclusive
CCCn1c(N)c(C(=O)CN(C)CC(=O)Nc2ccccc2CC)c(=O)[nH]c1=O	HCMV antiviral -103.3 (no result: Vaccinia Venus, Vaccinia mCherry)
COC(=O)c1cc2oc(C)cc2n1CC(=O)Nc1ccc(C(C)C)cc1	none (no result: HCV inh)
Cc1nnc(NC(=O)CSCc2cc(=O)c3cc(Cl)ccc3[nH]2)s1	none (no result: HCV inh)
COc1ccc2c(c1)C(=O)C(=O)N2CC1COc2ccccc2O1 (configuration not stated)	HCMV antiviral -81.5 (no result: Vaccinia Venus, Vaccinia mCherry)
COc1ccccc1N=C(C)C1=C(O)CC(c2ccccc2)CC1=O (configuration not stated)	Vaccinia Venus inconclusive, HCMV antiviral -83.5, Vaccinia mCherry inconclusive, HCV inh inconclusive
O=C(CCn1ccc2cc(S(=O)(=O)N3CCCC3)ccc21)NCc1cccc(Br)c1	none (no result: HCV inh)
Cc1ccccc1NC(=S)NCCSc1ccc(Cl)cc1	HCMV antiviral -63.8, HCV inh inconclusive
CCN1CCN(CC2COc3ccccc3O2)CC1 (configuration not stated)	HCMV antiviral -64.0 (no result: Vaccinia Venus, Vaccinia mCherry)
CCOc1ccc(CCNC(=O)c2ccc(-n3c(C)cc4c3CCCC4)cc2)cc1OCC	Vaccinia Venus inconclusive, HCMV antiviral -85.1, Vaccinia mCherry inconclusive (no result: HCV inh)
CCc1ccc(N2CC(C(=O)OCC(=O)N(CC)c3c(N)n(Cc4ccccc4)c(=O)[nH]c3=O)CC2=O)cc1 (configuration not stated)	none (no result: Vaccinia Venus, Vaccinia mCherry)
C/C=C/c1ccc(OCC(=O)Nc2ccncc2)c(OC)c1	HCMV antiviral -82.6, HCV inh inconclusive (no result: Vaccinia Venus, Vaccinia mCherry)
CCCCCc1nc2c(c(=O)c3ccccc3n2C)c(=O)n1C1CCCCCC1	HCMV antiviral inconclusive, HCV inh inconclusive, FMDV inh 32µM
N#Cc1ccccc1OCC(=O)Nc1ccc2c(c1)OCO2	none (no result: HCV inh)
CN1CCC[C@@H]1CCNC(=O)c1c(-c2ccc3c(c2)OCO3)noc1-c1ccsc1	Vaccinia Venus inconclusive, HCMV antiviral -75
Cc1c(C)c2ccc(OCC(=O)Nc3ccccn3)c(C)c2oc1=O	HCMV antiviral -84.5 (no result: Vaccinia Venus, Vaccinia mCherry)
O=C(Nc1ncnc2nc[nH]c12)c1ccccc1	none (no result: HCMV antiviral, HCV inh, FMDV inh)
O=C(c1cn(-c2ccccc2)nc1-c1ccccc1)N1CCOCC1	none (no result: Vaccinia Venus, Vaccinia mCherry)
Cc1onc(-c2c(F)cccc2Cl)c1C(=O)OCC(=O)Nc1cccc(S(=O)(=O)N(C)C)c1	Vaccinia Venus inconclusive, HCMV antiviral -70.0, Vaccinia mCherry inconclusive, HCV inh inconclusive, FMDV inh inconclusive
COCCNc1c2c(nc3c(-c4ccccc4)c(C)nn13)CCCC2	HCV inh inconclusive, FMDV inh inconclusive (no result: Vaccinia Venus, Vaccinia mCherry)
COc1ccc(-c2cc(C(F)(F)F)nc(SCC(=O)NCCc3ccc(OC)c(OC)c3)n2)cc1	none (no result: HCV inh)
COc1ccc(-c2csc(C(O)c3cccc(OC)c3)n2)cc1 (configuration not stated)	HCMV antiviral -67.7 (no result: HCV inh)
CC(Sc1nc2ccccc2[nH]1)C(=O)O (configuration not stated)	none (no result: Vaccinia Venus, Vaccinia mCherry)
O=C(CN1CCCCC1)Nc1nc(-c2ccc(Cl)cc2)cs1	HCMV antiviral inconclusive, HCV inh 10µM
